High-throughput results: PubChem, National Center for Advancing Translational Sciences (NCATS)
Sfp PPTase inh: inhibitors of Bacillus subtilis Sfp phosphopantetheinyl transferase. Q9F4F7. Biochemical Sfp PPTase activity, qHTS. Potency, µM, usual class: inhibitors. 3.5% of 310,000 active;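 further: the enzyme is Sfp with the accession as filed and its product quenches rhodamine fluorescence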
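Step 1, compound plus 15 nM Sfp-PPTase, 15 min, room temperature. Step 2, add rhodamine-CoA (5 uM) and BHQ-2-YbbR (12.5 uM). Step 3, read 525/598 nm fluorescence at 0 and 30 min.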
GRP78 ERSR act: inducers of ER stress response in human glioma cells. Potency, µM, hits mostly activators. U87-MG GRP78 promoter luciferase reporter, 16 h. AID 602332. 0.02% of 420,000 active; further: series mostly up to about 76 µM; nearly all actives have a fitted effect of over 35% in size
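Stably transfected U87-MG human glioma cells carrying a GRP78-based luminescent sensor were seeded at 1000 cells/well, pin-dosed with compounds and incubated 16 h. Luciferase reagent was then added, and end-point luminescence was read after 10 min at room temperature.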
VDR inh: blocks the human vitamin D receptor | AID 504847 | Potency, µM, most hits filed as inhibitors | VDR-SRC2-3 peptide fluorescence polarization, 2 h | P11473 | 0.93% of 400,000 active
Target sequence (P11473 whole entry, looked up): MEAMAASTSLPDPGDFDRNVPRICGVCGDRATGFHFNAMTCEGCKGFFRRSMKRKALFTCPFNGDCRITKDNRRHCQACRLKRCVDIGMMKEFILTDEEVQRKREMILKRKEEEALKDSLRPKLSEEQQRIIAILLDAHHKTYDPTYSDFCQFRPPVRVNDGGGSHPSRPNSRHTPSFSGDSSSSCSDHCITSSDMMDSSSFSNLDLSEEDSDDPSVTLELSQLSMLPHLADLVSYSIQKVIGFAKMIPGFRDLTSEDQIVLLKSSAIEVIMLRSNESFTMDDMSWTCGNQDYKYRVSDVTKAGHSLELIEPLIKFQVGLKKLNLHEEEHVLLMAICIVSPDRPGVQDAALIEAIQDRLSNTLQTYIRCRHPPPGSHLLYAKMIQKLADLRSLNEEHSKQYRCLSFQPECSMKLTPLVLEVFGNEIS
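After 23 nl compound addition and a short centrifugation, plates sat for 2 hours at ambient temperature; polarization of fluorescence then indicated loss of VDR binding to peptide SRC2-3.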
G9a inh: G9a (human) methyltransferase inhibition. 8.8% of 350,000 active. Q96KQ7. G9a H3K9 monomethylation, AlphaScreen, 2 h. Potency, µM (series often up to 102 µM), usual class: inhibitors; further: nearly all actives have a fitted effect of over 75% in size
Target sequence (Q96KQ7 913-1193 limits assumed): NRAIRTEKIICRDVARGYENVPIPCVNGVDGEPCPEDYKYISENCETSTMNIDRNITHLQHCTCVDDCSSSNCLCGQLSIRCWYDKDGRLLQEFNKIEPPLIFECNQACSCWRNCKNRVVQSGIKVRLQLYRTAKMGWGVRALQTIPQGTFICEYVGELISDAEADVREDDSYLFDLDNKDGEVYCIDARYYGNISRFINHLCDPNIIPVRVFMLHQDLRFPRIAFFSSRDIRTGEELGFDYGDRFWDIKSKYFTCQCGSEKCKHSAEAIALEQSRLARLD
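Methyltransferase reactions run at room temperature for 2 h (20 nM enzyme, 500 nM biotin-H3K9 peptide, 20 uM SAM) after a 15 min compound preincubation; product detected by AlphaScreen beads and anti-H3K9me1 antibody.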
ALOX12 inh: inhibitors of human 12S-lipoxygenase ALOX12; P18054; purified 12hLO, xylenol orange hydroperoxide absorbance; Potency, µM (highest dose often 108 µM), hits mostly inhibitors; 1.1% of 580,000 active; AID 1671190
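Hydroperoxide product was detected by ferrous iron/xylenol orange as the 573 to 405 nm absorbance ratio. Arachidonic acid at 40 uM (final) was turned over for 30 min at room temperature by 150 nM human 12hLO, pH 7.0 Hepes buffer, after 15 min compound preincubation.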
Numbers stand for hits; . = inactive; ? = inconclusive; / = no result shown; ! = not confirmed by another sample; [ ] = dose if it differs, or a comment. The sample as a whole holds a higher share of hits than the screen did. The call rests on the fitted dose curve; in most records, active means well fitted curve in the direction sought with a large enough effect; inconclusive means small, poorly fitted or top-dose-only effect, or another doubt; inactive means no such curve, though single readings can be large; an effect the other way counts as inactive or inconclusive.

SMILES | Sfp PPTase inh | GRP78 ERSR act | VDR inh | G9a inh | ALOX12 inh
CC(OC(=O)c1n[nH]c(=O)c2ccccc12)C(=O)c1ccc2c(c1)CCC2 (configuration not stated) | / | / | / | / | .
O=C(NC1CCCC1)c1noc(-c2ccc[nH]c2=O)n1 | / | / | / | / | .
N#C/C(=C/c1ccc([N+](=O)[O-])cc1)C(N)=O | . | . | 79µM | ? | .
C#CCOc1c(Br)cc(C2C(C(=O)OC)=C(C)NC3=C2C(=O)c2ccccc23)cc1OCC (configuration not stated) | / | . | . | 10µM | ?
Cc1cc(NC(=O)CSc2nc3cc(C(=O)NCCCOC(C)C)ccc3c(=O)n2Cc2ccco2)no1 | 56µM | . | . | . | .
Cc1ccc(-c2c(C(=O)N/N=C/c3ccco3)nnn2-c2nonc2N)cc1 | . | . | . | . | .
NC1=C(Br)C(=O)c2ncccc2C1=O | / | . | ? | / | ?
O=C(Cn1cccc1-c1nc(-c2ccc3c(c2)OCO3)no1)Nc1cccc(Cl)c1 | / | / | / | / | .
CCOc1cc(CNCCc2ccc(S(N)(=O)=O)cc2)cc(Cl)c1OCc1ccccc1 | 3.55µM | . | . | . | ?
COc1ccc(C(=O)CSc2nnc(-c3ccco3)c(-c3ccco3)n2)cc1 | 8.9µM | . | . | 8.9µM | 20µM
Cc1ccccc1NC(=O)CSc1n[nH]c(-c2ccco2)n1 | . | . | . | . | .
C/C(=N/NC(=O)c1cccc(C)c1)c1ccc2ccccc2c1 | / | / | / | / | .
COc1ccc2c(c1)C(C1=C(O)CC(C)(C)CC1=O)C1=C(CC(C)(C)CC1=O)O2 (configuration not stated) | . | . | . | . | .
Cc1ccc(CN2CCN(/N=C/c3ccc(Cl)c([N+](=O)[O-])c3)CC2)cc1 | . | . | . | 14µM | .
CCOC(=O)C1CCCN(C(=O)Cc2ccc(OC)c(OC)c2)C1 (configuration not stated) | . | . | . | . | .
CCc1cc(-c2n[nH]c(C)c2-c2nc(C)cs2)c(O)cc1OC | . | . | . | 13µM | .
CCN(CCCNc1ncnc2nc[nH]c12)c1cccc(C)c1 | . | . | . | 18µM | .
COc1cccc(CN(Cc2cccnc2)S(=O)(=O)c2ccc(-n3cnnn3)c(C)c2)c1OC | . | . | . | 25.1µM | ?
COC(=O)c1c(C)[nH]c(C(=O)COc2ccc3c(-c4ccccc4)cc(=O)oc3c2)c1C | / | / | / | / | .
Oc1ccccc1CN1CCOC[C@H]1c1ncc(-c2cccc(Cl)c2)[nH]1 | / | / | / | / | .
Cc1ccc(C(=O)OC(C)C(=O)NC(=O)NC2CC2)c(O)c1 (configuration not stated) | / | / | / | / | .
O=C(NCc1ccccn1)C1(c2cccc(C(F)(F)F)c2)CCOCC1 | / | / | / | / | .
O=c1c(O)c(-c2ccc(O)c(O)c2)oc2c(OC[C@@H]3O[C@@H](O)[C@@H](O)[C@H](O)[C@H]3O)c(O)cc(O)c12 | 56µM | . | / | / | /
O=C(O)CC12CC3CC(C1)CC(n1ncc(NCc4ccccc4Cl)c(Cl)c1=O)(C3)C2 | . | . | . | ? | .
COc1ccc2c(c1)Cc1sc(NC(=O)c3ccccc3C)nc1-2 | / | / | 25µM | ? | .
SMILES | Sfp PPTase inh | GRP78 ERSR act | VDR inh | G9a inh | ALOX12 inh
Cc1nc2c3ccccc3nc(NNC(=O)CCC(=O)NCCC(C)C)n2n1 | . | . | . | 50µM | .
CN(Cc1cccc(C#N)c1)C(=O)c1cnc2ccccc2n1 | / | / | / | / | .
Nc1ccccc1NC1CCCCC1 | . | . | . | 50µM | ?
COc1ccc(S(=O)(=O)Nc2nc3ccccc3nc2Nc2cc(C)ccc2C)cc1 | / | / | / | / | .
CN1CCc2c(sc(/N=C/c3cc(C(C)(C)C)ccc3O)c2C#N)C1 | 71µM | . | . | ? | .
CCOc1cccc(C(c2c[nH]c3ccccc23)c2c[nH]c3ccccc23)c1O | / | / | / | / | 4µM
COc1ccccc1C(=O)Oc1ccc2c(=O)c(-c3ccccc3OC)c(C)oc2c1 | / | / | / | / | .
CCOC(=O)N1CCC(N2Cc3cccc(C(=O)NC(C)c4ccc5c(c4)OCCO5)c3C2=O)CC1 (configuration not stated) | . | . | . | 40µM | .
CN(CCc1ccccc1)c1cc2c(c3c1ccn3C)C1CCC2C1 (configuration not stated) | / | . | / | / | 45µM
CCCC(=O)N(CC)CCc1ccccc1 | / | / | / | / | .
Cc1ccccc1OCC(=O)Nc1ccc(N2CCOCC2)cc1N1CCOCC1 | / | . | . | 10µM | .
COc1ccc(Nc2oc(COc3cccc(C)c3)nc2C#N)cc1 | . | . | . | ? | .
CCOC(=O)C1=C(C)OC(N)=C(C#N)C1c1cc2ccccc2nc1N1CCCCC1 (configuration not stated) | . | . | ? | 11µM | /
Oc1ccc(/C=N/NC(=S)Nc2cccnc2)c(O)c1 | . | . | . | 25µM | ?
Cc1cc(C)nc(NS(=O)(=O)c2ccc(NS(=O)(=O)c3ccc(C#N)cc3)cc2)n1 | . | . | . | ? | .
CCOc1ccc(C2CC(=O)NC(SCC(=O)OC)=C2C#N)cc1 (configuration not stated) | . | . | . | 71µM | .
O=C(/C=C/c1ccc2ccccc2n1)c1cc(Br)ccc1O | ? | . | ? | 10µM | ?
O=C(Nc1cc2c3c(c1)CC(=O)N3CCC2)c1ccco1 | / | . | . | 35µM | .
Cc1cccc(-n2nnnc2C(C)(C)NC2CCCCC2)c1 | / | / | / | / | .
CCCCCNC(=O)c1ccncc1 | / | / | / | / | .
CC1=C(/C=C/C(C)=C\C=C\C(C)=C\C(=O)O)C(C)(C)CCC1 | . | . | 56µM! | 22µM! | .[12.5 µM]
CCOC(=O)c1sc(NC(=O)Nc2cccc(Cl)c2)nc1C | / | / | / | / | .
CCOc1ccc(-c2cc(N)n(S(=O)(=O)c3ccc(OC)cc3)n2)cc1 | . | . | . | . | .
Cc1cc(C)cc(-n2ccnc2SCC(=O)Nc2ccc3c(c2)OCO3)c1 | / | . | . | 20µM | .
Cc1ccccc1S(=O)(=O)NC1OC(=O)C(Oc2ccccc2)=C1Br (configuration not stated) | . | . | . | 50.1µM | ?
SMILES | Sfp PPTase inh | GRP78 ERSR act | VDR inh | G9a inh | ALOX12 inh
COc1ccc(-n2nnnc2Sc2ccc(S(=O)(=O)N3CCOCC3)cn2)cc1 | 45µM | . | ? | 1.8µM | .
CC(C)(Oc1ccc(Cl)cc1)C(=O)N1CCN(c2ncccn2)CC1 | / | / | / | / | .
O=S(=O)(c1ccc2c(c1)OCCO2)c1nc(-c2ccco2)oc1N1CCOCC1 | / | / | / | / | .
CCN(CC)CCN1C(=O)C(O)=C(C(=O)c2cc3ccccc3o2)C1c1cccnc1 (configuration not stated) | . | . | . | 89µM | .
COc1cccc(Cn2nnc3c(=O)[nH]c(C4CCN(C(=O)c5ccccc5)CC4)nc32)c1 | / | / | / | / | .
CC1CCC(=NNC(=O)c2cc(-c3ccc(Cl)cc3)nc3ccccc23)CC1 (configuration not stated) | / | / | / | / | .
